Laboratory results as given in ChEMBL document CHEMBL4513216, “Probing the Open Global Health Chemical Diversity Library for Multistage-Active Starting Points for Next-Generation Antimalarials” (ACS Infect Dis, 2020).
Out of some 69,000 compounds screened, about 8,600 (12%) showed an effect of 50% or more. This is one part of a sample in which strong results are shown more often than they occur.

system: Plasmodium berghei; experiment: Screen against P. berghei liver stage (PbLuc), transformed with Luciferase, at 10uM; type: functional, HepG2; conditions: tested at 10 uM

| Structure (SMILES) | INHIBITION |
| --- | --- |
| CC(C)c1nn(C)c(Cl)c1CNCc1cccnc1N(C)C | 57.5% |
| CCCc1cc(=O)[nH]c(-c2ccccc2CN(C)CCC(C)C)n1 | 36.6% |
| Cc1oncc1C(=O)N[C@@H]1CN(Cc2ccoc2)C[C@@H]2CCCO[C@@H]21 | 43% |
| c1csc(CN2Cc3nc(CN4CCCC4)oc3C2)c1 | 33.5% |
| CC(c1nc(C2CC2)no1)N1CCN(Cc2ccc(C#N)cc2)CC1 (stereo unspecified) | 57% |
| COCc1nc(CNC2CCC3(CCNCC3)CC2)no1 | 12.1% |
| O=C(c1ccnnc1)N1CCC2(CC1)CC(N1CCOCC1)C2 | 27.4% |
| CN(C)Cc1cnc2n1CCN(C(=O)Cc1cccc(F)c1)CC2 | 37.9% |
| Cc1cccc(NC(=O)Cn2ncc(SCC(N)=O)c(Cl)c2=O)c1C | 50.5% |
| COCc1cc(NCCc2ccccn2)n2nccc2n1 | 26.6% |
| Cn1cncc1CN1CCC(O)(Cn2nc(-c3cccs3)oc2=O)CC1 | 38.7% |
| Cc1cccnc1NCCNc1cc(C(C)C)nc2ccnn12 | 43.9% |
| Cc1ccc(C(=O)N2CCC(O)(CN3CCc4ccccc4C3)C2)s1 (stereo unspecified) | 51.5% |
| CC(C)(C)CN[C@@H]1CO[C@H](CNC(=O)c2cccs2)[C@H]1O | -7.29% |
| COc1cccc(OCCc2nnc(NC(C)=O)s2)c1 | -8.9% |
| Cn1cnc(NC(=O)C2CC(=O)N(c3cccc(F)c3)C2)n1 (stereo unspecified) | 6.448% |
| Cn1ccnc1CN1CCCN(Cc2noc(C3CC3)n2)CC1 | 11.2% |
| Nc1nnc(Cn2nnc(-c3ccccc3F)n2)s1 | 61.8% |
| Cn1nc(C2CCCN(Cc3ccccc3)C2)c2nccnc21 (stereo unspecified) | 64.9% |
| CC(C)CN1CCCC2(CCN(c3ccccn3)C2)C1 (stereo unspecified) | 21.7% |
| COc1ccccc1CNC(=O)CNc1ccccc1C(C)=O | -33.4% |
| Cc1ccc(CN2CCOCC2c2[nH]ncc2C)cn1 (stereo unspecified) | 13.635% |
| O=C(COc1coc(CN2CCCC2)cc1=O)Nc1cc(Cl)ccc1Cl | -12.5% |
| CCCNC(=O)CNc1ccc2c(c1)N(C(=O)OC(C)(C)C)CCC2 | 87.2% |

| Structure (SMILES) | INHIBITION |
| --- | --- |
| Cc1csc2c(=O)n(CCSc3cnn[nH]3)cnc12 | 18.5% |
| O=C(O)CSC1CCc2ccccc2NC1=O (stereo unspecified) | 18.4% |
| CCn1nc(C)c2nn(CC(=O)NC3CCSCC3)cc21 | 25.4% |
| Cc1nc(C)n(C2CCCN(C(=O)c3ccccc3C)C2)n1 (stereo unspecified) | 31.1% |
| O=C1CC(N(C(=O)c2ccc(Cl)c(Cl)c2)C2CC2)C(=O)N1 (stereo unspecified) | 31.8% |
| Cc1nc(C)c(CC(=O)Nc2nnc(C)s2)c(=O)[nH]1 | 20.1% |
| CNC(=O)c1cn[nH]c1C1CCN(Cc2ccccc2F)C1 (stereo unspecified) | -10.5% |
| Cc1nn(C)c(Cl)c1C(=O)NCc1cccnc1N1CCOCC1 | -13% |
| CCN(CC)C(=O)Cn1cc(-c2nc(-c3ccccc3C)no2)nn1 | -19.1% |
| O=S(=O)(C1CC1)N1C[C@@H]2COC[C@]2(COc2ccccn2)C1 | 26.3% |
| Cc1nc(Cc2ccc(F)cc2)cc(C2COCCN2)n1 (stereo unspecified) | 35.305% |
| CNc1cncc(C2CCCN2S(=O)(=O)c2ccccc2)n1 (stereo unspecified) | -46.6% |
| CCO[C@H]1CN(C)C[C@@H]1NC(=O)c1cc(C)nc2c(C)cccc12 | 24.3% |
| CN(Cc1nnc(C2CC2)n1C)S(=O)(=O)c1ccc(F)c(C#N)c1 | -6.46% |
| COc1ccnc(N2C[C@@H](NS(=O)(=O)N(C)C)[C@H](C(C)C)C2)n1 | -15.6% |
| COCCNC(=O)C1CN(Cc2csc(C)n2)Cc2ccnn2C1 (stereo unspecified) | 62.5% |
| CC(Cn1ccnc1)NC(=O)N1CCN(Cc2cccnc2)CC1 (stereo unspecified) | 31.8% |
| Cc1cc(C(=O)N2CCCC2CN2CCCC2)no1 (stereo unspecified) | 61.1% |
| COc1cccc(C2SCC(=O)Nc3ccsc32)c1 (stereo unspecified) | 3.68% |
| CN(C(=O)Cn1nc(-c2ccc(F)cc2)ccc1=O)C1CCS(=O)(=O)C1 (stereo unspecified) | 13.4% |
| CS(=O)(=O)N1CCC(NCC2(N3CCOCC3)CCCCC2)CC1 | 49% |
| CCOc1ccc(N2CCCN=C2NC(=O)c2ccccc2C)cc1 | -11.5% |
| COc1cccc(CC(=O)N2CCc3ncnc(C)c3CC2)c1 | 61.5% |
| CC(C)C(CNCc1cccc2c1OCO2)N1CCOCC1 (stereo unspecified) | 24.8% |

| Structure (SMILES) | INHIBITION |
| --- | --- |
| Cc1nc(CN2CCCN(CCCc3ccccc3)CC2)no1 | -34.8% |
| CCn1nc(C)c2nnn(CC(=O)Nc3ccccc3)c(=O)c21 | 49.9% |
| O=S(=O)(Cc1ccccc1)N1CCCn2cnc(CN3CCCC3)c2C1 | -17.7% |
| CCOc1ccc(Cl)cc1NC(=O)N1CCC(n2cncn2)CC1 | 47% |
| Cc1ccccc1N1CCCN(C(=O)CCCS(N)(=O)=O)CC1 | 21.6% |
| CCc1ncc(C(=O)N2CCCC2Cn2cccn2)s1 (stereo unspecified) | 49.8% |
| O=C1CO[C@@H]2CN(CC3CC3)C[C@H]2N1Cc1cccc(F)c1 | 75.4% |
| Cc1ccc(CN2Cc3nnn(C)c3C(COCC3CC3)C2)o1 (stereo unspecified) | -14.7% |
| O=C(O)c1ccc(CC2CCN(Cc3ccc(-c4cc[nH]n4)o3)C2)cc1 (stereo unspecified) | 67.8% |
| CN(Cc1ccc(F)c(F)c1)Cc1cc2c(cc1Br)OCCO2 | -30% |
| CCCc1cc(N2CCCC2Cn2nc(C)nc2C)n2ncnc2n1 (stereo unspecified) | 53.4% |
| Cn1ncc(C(=O)O)c1C(=O)Nc1nc2ccc(Br)cc2s1 | 6.27% |
| Nc1ncnc2nc(C3CCN(C(=O)Cc4ccc(F)cc4)C3)ccc12 (stereo unspecified) | -19.9% |
| CC(C)NC(=O)C1CN(C(=O)N2CCCC2)CC12CCOCC2 (stereo unspecified) | 22.7% |
| CNCC(=O)N1CCCC(c2ccnc(Nc3cnccn3)n2)C1 (stereo unspecified) | 15.9% |
| CCOc1ccc(C(=O)N(C)Cc2nccn2CC(F)(F)F)cc1 | 21.7% |
| CN(C)C(=O)Cn1c(C2CC2)c(CN2CCC(O)CC2)c2cccnc21 | -8.58% |
| Cc1ccc(C(=O)N2CCO[C@H]3[C@H](OCCN(C)C)CC[C@@H]32)cn1 | -9.26% |
| O=C1N(CC2CC2)CCC12CCCN(c1ncc(F)cn1)C2 (stereo unspecified) | 42.4% |
| Cc1nnc(CN(C)C2CCN(c3cccc(-c4cscn4)c3)CC2)o1 | 23.5% |
| NCC(=O)N1CCCC(c2ccnc(Nc3cnccn3)n2)C1 (stereo unspecified) | 18.9% |
| Cn1cnc2c1CCN(Cc1nc(-c3ccco3)no1)C2 | 45.1% |
| Fc1cccc(CN2CCC(c3noc(-c4ccccn4)n3)CC2)c1F | -6.73% |
